Screens as filed in PubChem.
rat GALR2 agon: agonists of rat galanin receptor 2 (GALR2); cell-based GALR2 agonist screen; activation, % at 10 µM; 16,000 compounds, 0.5% hits; AID 833, 2007; in the data active means activation above about 15%
S1P1 agonist: activates the human S1P1 receptor. S1P1 agonist cell-based reporter assay. activation, % at 4.5 µM. 16,000 compounds, 1.5% hits; in the data active means activation above about 80%
Target sequence (P21453 whole entry, looked up): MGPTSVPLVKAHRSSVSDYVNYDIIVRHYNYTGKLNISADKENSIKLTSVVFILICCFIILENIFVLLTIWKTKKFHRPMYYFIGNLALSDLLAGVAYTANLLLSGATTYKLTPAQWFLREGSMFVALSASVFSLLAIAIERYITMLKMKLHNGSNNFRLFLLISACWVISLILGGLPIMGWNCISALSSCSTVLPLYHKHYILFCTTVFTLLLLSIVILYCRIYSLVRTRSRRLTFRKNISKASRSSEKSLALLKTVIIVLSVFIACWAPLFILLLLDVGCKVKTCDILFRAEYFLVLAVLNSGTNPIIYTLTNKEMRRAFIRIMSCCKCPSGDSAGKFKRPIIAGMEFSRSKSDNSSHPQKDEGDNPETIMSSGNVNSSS
* hit, by the source's call. In the library only some 2% were active in any assay of this set; here they are far more common.

SMILES	rat GALR2 agon	S1P1 agonist
CSc1sc(C(=O)O)cc1-c1nc(-c2ccc(Cl)cc2)cs1	-7.5	4.7
Cc1cc(C(=O)NNS(=O)(=O)c2cccc3cccnc23)nn1C(C)(C)C	-7.8	4.9
C/S(=N\S(=O)(=O)c1ccc(Cl)cc1)c1sc(Cl)c2c1C(=O)CC(C)(C)C2 (centres undefined)	-3.0	82.6*
COC(=O)c1ccc([N+](=O)[O-])c(Oc2ccc(Cl)cc2Cl)c1	-9.2	71.2
CC(=O)Nc1cc2c(cc1[N+](=O)[O-])-c1cc([N+](=O)[O-])c(NC(C)=O)cc1C2=O	-6.0	3.8
N#Cc1c(Cl)cccc1Oc1ccc(S(=O)(=O)Nc2ccc(N3CCCCC3)cc2)cc1	-7.2	0.9
S=C(NCc1ccco1)Nc1ccc(C2=NCCO2)cc1	-1.5	-13.1
O=C(COc1ccc(C2SCCS2)cc1)Nc1cc(Cl)cc(Cl)c1	-7.0	10.8
Cc1cc(-c2n[nH]c(=S)n2C)nn1-c1ccc([N+](=O)[O-])cc1	-1.4	99.7*
CCOC(=O)c1ccc(N2CCOCC2)c(N)c1	-3.7	4.3
N/C(=N/OC(=O)c1ccno1)c1ccc(C(F)(F)F)cc1	-3.0	19.2
N#C/C(=C\c1ccc(Cl)c(Cl)c1)c1ccc(NC(N)=O)cc1	135.4*	-48.1
Cc1nc(C(F)(F)F)c(C(=O)NNc2ncc(C(F)(F)F)cc2Cl)s1	0.5	13.1
CCOC(=O)/C(C#N)=C/N1CCN(c2ccc(C(F)(F)F)cc2[N+](=O)[O-])CC1	0.6	2.4
CCOC(=O)c1c(NC(=O)c2ccc3ncccc3c2)sc(C)c1C	41.8*	-0.6
N#C/C(=N\O)C(=O)c1ccc(Cl)cc1	-4.4	5.3
CCOC(=O)c1c(C)nsc1N/N=C(\C#N)C(=O)c1ccc(Cl)cc1	-11.7	113.0*
O=C(Nc1cccc(C(F)(F)F)c1)Nc1ccc2nonc2c1	-0.6	59.4
COc1ccc(/C=C(\C#N)C(N)=S)cc1	-0.1	108.8*
O=C(Nc1ccccc1)Nc1ccccc1Sc1c(Cl)cncc1Cl	-5.1	1.4
Nc1nc(N)c(Br)c(=O)[nH]1	-8.8	-5.8
Cc1onc(-c2c(Cl)cccc2Cl)c1C(=O)c1ccccc1	-4.5	30.5
Cc1nc(C)c(C(=O)/C=C/N(C)C)o1	-1.1	-0.7
CCOC(=O)c1ccc2c(c1)N(Cc1ccc(Cl)c(Cl)c1)C1CCCCN21 (centres undefined)	-2.9	8.4
Cn1ccnc1CS(=O)(=O)c1cc(Cl)c(Oc2ccc([N+](=O)[O-])cc2Cl)c(Cl)c1	-6.0	104.5*
SMILES	rat GALR2 agon	S1P1 agonist
CCOC(=O)c1c(C)csc1NC(=O)Nc1c(Cl)cccc1Cl	-6.3	17.1
Cc1ccc(C(=O)N(c2ccccc2)n2c(-c3cccc([N+](=O)[O-])c3)csc2=S)cc1	-7.3	7.5
C/S(=N/C(=O)Nc1ccc(Cl)cc1)c1sc(Cl)c2c1C(=O)CC(C)(C)C2 (centres undefined)	-3.3	55.2
CC(C)(C)c1cc2nc(C(F)(F)F)cc(NNC(=O)Nc3ccc(OC(F)(F)F)cc3)n2n1	0.3	82.0*
COC(=N)c1nccnc1SCc1ccc(F)cc1	-7.9	-9.4
CC(=O)/C=C\c1cc[n+](C)cc1	-8.0	11.8
O=C(NNc1cc(Cl)cc(Cl)c1)c1ccc(F)cc1F	-6.6	-2.0
O=[N+]([O-])c1cc(C2SCCS2)ccc1SCc1ccco1	-5.8	99.5*
CCOC(=O)NC(=S)Nc1ccc(C(C)(C)C)cc1	-5.9	-16.1
CCOC(=O)c1ccc(Oc2ccc(Cl)cc2Cl)c([N+](=O)[O-])c1	-3.8	93.5*
Nc1nccc(-c2ccc(NC(=O)Nc3ccc(OC(F)(F)F)cc3)cc2)n1	-6.0	17.7
N#Cc1c(Cl)cccc1Oc1ccc(S(=O)(=O)NNc2c(Cl)cncc2Cl)cc1	-6.1	108.3*
Cc1nccc(-c2cccc(N/N=C(\C#N)S(=O)(=O)c3ccccn3)c2)n1	-7.1	-2.2
CC1(C)N=C(NC(=O)Nc2ccccc2)N(c2ccccc2)O1	-4.0	6.1
S=C(NCc1ccco1)Nc1cccnc1	-8.2	119.7*
CCOC(=O)Cn1c(=O)c(-c2nc(-c3ccc(Cl)cc3)cs2)cn(C(C)C)c1=O	15.6*	9.6
Cn1cc(C(=O)O/N=C(\N)c2ccc(C(C)(C)C)cc2)c(C(F)(F)F)n1	-5.6	100.0*
CC(=O)Nc1cccc(OCCCNS(=O)(=O)c2cn(C)c(C)n2)c1	-11.0	-6.3
COc1ccc(/C(C#N)=C/c2ccc3c(c2)OCO3)cc1	-5.4	8.7
O=C(Nc1ccccn1)c1cc(-c2ccccc2)c(C(F)(F)F)s1	-9.9	87.3*
Cc1nccc(-c2cccc(NN=C(C#N)C#N)c2)n1	-8.7	104.4*
O=C(Nc1ccccc1)Nc1ccc(Oc2cccc(C(F)(F)F)c2)nc1	-6.4	86.7*
COc1ccc(NC(=S)NC(C)(C)C)c([N+](=O)[O-])c1	-1.1	89.8*
COc1cscc1C(=O)N/N=C/c1ccc(Cl)cc1	-0.8	40.8
N#C/C(=N\Nc1ccc(F)cc1)C(=O)c1ccc(Cl)cc1	-8.9	103.1*
N#C/C(=C\c1cccnc1)C(N)=S	-4.5	5.5
O=C1NC2CC3CC(C2)CC1C3	-7.7	-2.0
